An excerpt weighted towards active compounds, which were near 9.9% of everything screened.
SW480 rerep: inducers of DNA re-replication in SW480 colon cancer cells | AID 624297 | 1.8% of 340,000 active | SW480 DNA re-replication, Hoechst DNA content imaging, 48 h | Potency, µM (highest dose often 46.1 µM), usual class: activators; also: nearly all actives have a fitted effect of over 55% in size
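First, 250 cells per well were seeded. Next, compound or vehicle (23 nL) was pinned in, plates sat 48 hr at 37 C. Finally Hoechst was added for 40 min before fluorescence scanning.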
IL-1B inflam inh: inhibitors of inflammasome signaling (IL-1 beta secretion). THP-1 LPS/ATP IL-1B secretion, AlphaLISA, 16 h; active compounds read low. activity change, % at 57.5 µM. 4.7% of 360,000 active. AID 743279; in the data active = activity change below about -50%; inconclusive = mostly about -30% to -49%
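THP-1 cells pretreated 1 hr with compounds (up to 57.5 uM final), then stimulated with LPS (250 ng/mL final) plus ATP (1.25 mM final); secreted IL-1B measured by AlphaLISA after 16 hr, decreased signal indicating inhibition.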
KB-V1 cytotox: kills drug-selected multidrug resistant KB-V1 cells; KB-V1 MDR cells viability, CellTiter-Glo, 72 h; Potency, µM (doses to about 46.1 µM), usual class: cytotoxic; 3.4% of 400,000 active; AID 1347076; also: nearly all actives have a fitted effect of over 60% in size
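Following 72 h at 37 degrees C with compound, KB-V1 cell viability was read by CellTiter-Glo luminescence, medium being phenol-red-free DMEM plus 10% FBS; concentration-response parameters came from normalized, curve-fitted qHTS data.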
KB-3-1 cytotox: kills parental KB-3-1 adenocarcinoma cells; KB-3-1 viability, CellTiter-Glo ATP luminescence, 72 h; Potency, µM (doses to about 46.1 µM), usual class: cytotoxic; 1.4% of 400,000 active; also: nearly all actives have a fitted effect of over 60% in size
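Cells are dispensed, compounds pinned in, plates held at 37 °C for 72 h, then CellTiter-Glo is added and luminescence read after 10 minutes. Cell line: parental KB-3-1 in phenol-red-free DMEM, 10% FBS.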
MCF10A rerep: induces DNA re-replication in MCF 10a normal breast cells; MCF 10A DNA re-replication, Hoechst nuclear intensity, 48 h; Potency, µM (top dose mostly 46.1 µM), most hits filed as activators; 2.9% of 350,000 active; AID 624296; also: nearly all actives have a fitted effect of over 50% in size
Large screens that a line does not name were inactive; ! = not active in a repeat. Unless noted, calls follow the shape of the dose curve; as a rule, active = well fitted curve in the direction sought with a large enough effect; inconclusive = small, poorly fitted or top-dose-only effect, or another doubt; inactive = no such curve, though single readings can be large; an effect the other way counts as inactive or inconclusive.

CC(C)(C)c1nc(NC(=O)Nc2ccccc2)sc1Br	IL-1B inflam inh -90.8, KB-V1 cytotox inconclusive, KB-3-1 cytotox inconclusive, MCF10A rerep inconclusive
Cc1ccc(S(=O)(=O)N2CCN(c3ccnc4cc(Cl)ccc34)CC2)cc1	IL-1B inflam inh -81, KB-3-1 cytotox inconclusive
Cc1cc(C)c(C#N)c(SCC(=O)Nc2ccccc2C)n1	none
CC(C)C1C(=O)N(Cc2cn(CC3CCCCC3)nn2)CCS(=O)(=O)N1Cc1ccc(-c2ccc(F)nc2)cc1 (centres undefined)	IL-1B inflam inh inconclusive, KB-V1 cytotox inconclusive, KB-3-1 cytotox 16µM (no result: SW480 rerep, MCF10A rerep)
CCCCN1C(=O)/C(=C/C=C2/CC(C)(C)CN2C)SC1=S	IL-1B inflam inh -58.9, MCF10A rerep inconclusive
O=C(Nc1cc(S(=O)(=O)N2CCOCC2)ccc1N1CCCC1)c1ccccc1F	none (no result: SW480 rerep, MCF10A rerep)
O=C(C1CCCO1)N1CCN(c2ccccn2)CC1 (centres undefined)	KB-V1 cytotox inconclusive
O=C(c1ccncc1)N1CCN(C(=O)c2ccco2)CC1	none
COc1ccc(C(=O)c2sc(Nc3cc(Cl)ccc3C)nc2N)cc1OC	none (no result: SW480 rerep, IL-1B inflam inh, MCF10A rerep)
Cc1cc(/C=c2/sc3nc4ccccc4n3c2=O)c(C)n1-c1ccccn1	IL-1B inflam inh -58, KB-V1 cytotox inconclusive, KB-3-1 cytotox inconclusive, MCF10A rerep inconclusive
COc1ccc(-c2cc(-c3ccccc3)nc(N)n2)c(O)c1	IL-1B inflam inh inconclusive, KB-V1 cytotox 20.6µM, KB-3-1 cytotox inconclusive
COC(=O)COc1ccc(C2Nc3c(Cl)ccc(C(=O)O)c3C3C=CCC32)cc1 (centres undefined)	none
COc1ccc(-c2nc3sc(CCNC(=O)c4cc(Cl)ccc4OC)c(C)n3n2)cc1	none (no result: SW480 rerep, IL-1B inflam inh, MCF10A rerep)
O=C(CCc1c[nH]c2ccccc12)N/N=C/c1ccc2c(c1)OCO2	none
COc1cc(C)c(COc2ncnc3ccccc23)cc1OC	none
COc1ccc2cc(C(=O)C3CCCN(C(=O)c4ccnn4C)C3)ccc2c1 (centres undefined)	SW480 rerep inconclusive, KB-V1 cytotox 16µM, MCF10A rerep inconclusive
CCc1nc2ccc(C(=O)NC3CCN(Cc4ccccc4)CC3)cn2c1N(C)Cc1cc2ccccc2s1	IL-1B inflam inh -66, KB-V1 cytotox 10µM, KB-3-1 cytotox inconclusive (no result: SW480 rerep, MCF10A rerep)
CC(=O)Nc1cc2nn(-c3ccccc3)nc2cc1Cl	MCF10A rerep inconclusive
COc1cc2c[n+](C)c3c4ccccc4ccc3c2cc1OC	SW480 rerep inconclusive, IL-1B inflam inh -111.9, KB-V1 cytotox inconclusive, KB-3-1 cytotox 9.2µM
C=CCNC(=O)c1onc(CSc2cc(C)cc(C)c2)c1C(=O)NCC=C	IL-1B inflam inh -104, KB-3-1 cytotox inconclusive, MCF10A rerep inconclusive
Cn1nc(C(F)(F)F)c(/C=N/OC(=O)c2ccccc2)c1SCc1ccccc1Cl	SW480 rerep 16µM, IL-1B inflam inh inconclusive, KB-V1 cytotox 12µM, KB-3-1 cytotox inconclusive, MCF10A rerep 18µM
Cc1ccc2nsnc2c1S(=O)(=O)N1CCN(CCc2ccccc2)CC1	KB-V1 cytotox 12µM, KB-3-1 cytotox inconclusive
NC(=S)N/N=C/c1coc2cc(Br)ccc2c1=O	KB-V1 cytotox inconclusive, MCF10A rerep inconclusive
COc1cc2ccccc2cc1C(=O)OCc1nc2ccsc2c(=O)[nH]1	MCF10A rerep inconclusive
CCN(CC(=O)Nc1ccc(OC)cc1)C(=O)c1cc(-c2cccs2)nn1-c1ccccc1	KB-V1 cytotox 21µM, MCF10A rerep inconclusive
COc1nc(Nc2ccc(OC)c(Cl)c2)nc(OC)n1	KB-V1 cytotox 18µM, KB-3-1 cytotox inconclusive
CC(=O)Nc1ccc2c(c1)C(=O)c1ccc(Cl)cc1-2	KB-V1 cytotox inconclusive
Oc1ccc(N2CCN(c3ncnc4sc5c(c34)CCC5)CC2)cc1	SW480 rerep inconclusive, MCF10A rerep 13µM
CCCC(=O)NC(c1ccc2c(c1)OCO2)c1cc(Cl)c2cccnc2c1O (centres undefined)	SW480 rerep inconclusive, IL-1B inflam inh -82.1, KB-V1 cytotox inconclusive, KB-3-1 cytotox inconclusive, MCF10A rerep inconclusive
CC1=NN(C(=O)c2ccncc2)C(=O)C1N=Nc1ccc2ccccc2c1 (centres undefined)	KB-V1 cytotox 6.5µM, KB-3-1 cytotox inconclusive
O=C(Nc1ccc(F)cc1C(F)(F)F)C1CCN(c2ncccn2)CC1	none (no result: SW480 rerep, IL-1B inflam inh, MCF10A rerep)
Cc1ccc2nc(Cl)c3nnnn3c2c1	SW480 rerep 1.8µM, IL-1B inflam inh -94, KB-V1 cytotox inconclusive, KB-3-1 cytotox inconclusive, MCF10A rerep 2.6µM
COc1cccc(CNc2nc3cc(-c4ccc(OC)c(OC)c4)sc3c(=O)n2C)c1	none (no result: SW480 rerep, MCF10A rerep)
Cc1cc(C(=O)CSc2nnc(N)s2)c(C)n1CCc1ccc(Cl)cc1	KB-V1 cytotox inconclusive, KB-3-1 cytotox inconclusive
COc1ccc(C2=NN(CN3C(=O)C(=O)c4ccccc43)C(c3ccc(Br)cc3)C2)cc1 (centres undefined)	IL-1B inflam inh -79.4, MCF10A rerep inconclusive
Cc1nc2nncn2c(Nc2ccccc2)c1C	none (no result: SW480 rerep, IL-1B inflam inh, MCF10A rerep)
N#Cc1c(-c2ccccc2Cl)c2c([nH]c1=O)-c1ccccc1OC2	SW480 rerep 18µM, MCF10A rerep 4.1µM
CC(=O)Nc1ccc2c(c1)C(=O)c1cccc(C(=O)O)c1-2	none
CCC(c1c(C)n(C)n(-c2ccccc2)c1=O)c1c(C)n(C)n(-c2ccccc2)c1=O	none
CCN(CC)CCCNc1nc(-n2nc(C)cc2C)nc2sc3c(c12)CC(C)(C)OC3	SW480 rerep inconclusive, IL-1B inflam inh -57.0
O=C(/C=C/c1cn(CC(O)CN2CCCCC2)c2ccccc12)c1cccs1 (centres undefined)	SW480 rerep 20.6µM, IL-1B inflam inh -67.8, KB-V1 cytotox 23.1µM, KB-3-1 cytotox inconclusive, MCF10A rerep 23.1µM
O=C(Cn1nc(-c2ccccc2)c2ccccc2c1=O)Nc1ccc(O)cc1	none
CC(C)(C)NCCC(O)c1cc(C(F)(F)F)nc2c(C(F)(F)F)cccc12 (centres undefined)	SW480 rerep inconclusive, IL-1B inflam inh -88, KB-V1 cytotox 21µM, KB-3-1 cytotox inconclusive
c1cnc(-c2nnc3n2CCCCC3)cn1	SW480 rerep inconclusive, MCF10A rerep 1.5µM
O=[N+]([O-])c1ccc(COc2ccc(CN3CCOCC3)cc2)cc1	none
COc1ccc(C2(OC)Oc3cc(OC)ccc3C(=O)C2(O)OC)cc1 (centres undefined)	IL-1B inflam inh -73.6, KB-V1 cytotox 2.91µM, KB-3-1 cytotox inconclusive, MCF10A rerep inconclusive
CCCNC(=O)c1cc(C2CCCN(C(=O)c3ccccc3)C2)on1 (centres undefined)	none (no result: SW480 rerep, MCF10A rerep)
CC(C)(C)c1cc(C(=O)Nc2cccnc2)cc(C(=O)Nc2cccnc2)c1	none
COc1cc2sc3cc(NCc4ccc(C)o4)ccc3c(=O)c2cc1OC	IL-1B inflam inh -68.8
Cc1cccc(NC(=O)Cn2c(=O)n(Cc3ccccc3)c(=O)c3sc4ccccc4c32)c1	none (no result: SW480 rerep, IL-1B inflam inh, MCF10A rerep)

Source: PubChem
